# PubChem BioAssay AID1159580 (chemical genetic matrix, 2015)
# In all, about 5,500 compounds went through this assay and about 2,000 (36%) were called active. Not shown: some 18% with an inconclusive outcome. This is one part of the list. A number with no mark means an inactive call. Cut-off read from the data, not from the text of the source: active = normalized growth mostly below about 0.91 (no sharp cut-off); inconclusive = no clear call, values can overlap the other calls; inactive = mostly above about 0.92.
# Assay: chemical genetic growth profiling, strain panel (AID 1159580);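 note: tested at 20 µM; growth read once vehicle control cultures reached saturation at 30 °C; 1 = growth at the plate median or of vehicle wells; lower values mean less growth of the strain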
# Conditions: S. cerevisiae deletion strains, growth OD
# [1] = locus YAR019C, strain CDC15, active compounds read low
# [2] = locus YBL105C, strain PKC1, active compounds read low
# [3] = locus YBR135W, strain CKS1, active compounds read low
# [4] = locus YBR136W, strain MEC1, active compounds read low
# [5] = locus YBR160W, strain CDC28, active compounds read low
# [6] = locus YDL017W, strain CDC7, active compounds read low
# [7] = locus YDL028C, strain MPS1, active compounds read low
# [8] = locus YDL101C, strain DUN1, active compounds read low
# [9] = locus YDL108W, strain KIN28, active compounds read low
# [10] = locus YDL132W, strain cdc53, active compounds read low
# [11] = locus YDL214C, strain PRR2, active compounds read low
# [12] = locus YDR052C, strain DBF4, active compounds read low
# [13] = locus YDR054C, strain cdc34, active compounds read low
# [14] = locus YDR226W, strain ADK1, active compounds read low
# [15] = locus YDR477W, strain SNF1, active compounds read low
# [16] = locus YER123W, strain YCK3, active compounds read low
# [17] = locus YER133W, strain GLC7, active compounds read low
# [18] = locus YFL009W, strain cdc4, active compounds read low
# [19] = locus YFL029C, strain CAK1, active compounds read low
# [20] = locus YFR003C, strain YPI1, active compounds read low
# [21] = locus YFR019W, strain FAB1, active compounds read low
# [22] = locus YFR028C, strain CDC14, active compounds read low
# [23] = locus YGR040W, strain KSS1, active compounds read low
# [24] = locus YGR052W, strain FMP48, active compounds read low
# [25] = locus YGR092W, strain DBF2, active compounds read low
# [26] = locus YHR030C, strain SLT2, active compounds read low
# [27] = locus YHR079C, strain IRE1, active compounds read low
# [28] = locus YHR082C, strain KSP1, active compounds read low
# [29] = locus YHR205W, strain SCH9, active compounds read low
# [30] = locus YIL147C, strain SLN1, active compounds read low
# [31] = locus YJL095W, strain BCK1, active compounds read low
# [32] = locus YJL128C, strain PBS2, active compounds read low
# [33] = locus YJL157C, strain FAR1, active compounds read low
# [34] = locus YJR016C, strain ILV3, active compounds read low
# [35] = locus YJR066W, strain TOR1 (second series), active compounds read low
# [36] = locus YJR066W, strain TOR1, active compounds read low
# [37] = locus YKL048C, strain ELM1, active compounds read low
# [38] = locus YKL067W, strain YNK1, active compounds read low
# [39] = locus YKL101W, strain HSL1, active compounds read low
# [40] = locus YKL193C, strain SDS22, active compounds read low
# [41] = locus YKL203C, strain TOR2, active compounds read low
# [42] = locus YLR113W, strain HOG1, active compounds read low
# [43] = locus YLR133W, strain CKI1, active compounds read low
# [44] = locus YLR403W, strain SFP1, active compounds read low
# [45] = locus YML070W, strain DAK1, active compounds read low
# [46] = locus YMR001C, strain CDC5, active compounds read low
# [47] = locus YMR205C, strain PFK2 (second series), active compounds read low
# [48] = locus YMR277W, strain FCP1, active compounds read low
# [49] = locus YNL006W, strain LST8, active compounds read low
# [50] = locus YNL020C, strain ARK1, active compounds read low
# [51] = locus YNL161W, strain CBK1, active compounds read low
# [52] = locus YNL183C, strain NPR1, active compounds read low
# [53] = locus YNL207W, strain RIO2, active compounds read low
# [54] = locus YNL222W, strain SSU72, active compounds read low
# [55] = locus YNL307C, strain MCK1 (second series), active compounds read low
# [56] = locus YOL078W, strain AVO1, active compounds read low
# [57] = locus YOL136C, strain PFK27, active compounds read low
# [58] = locus YOR061W, strain CKA2, active compounds read low
# [59] = locus YOR119C, strain RIO1, active compounds read low
# [60] = locus YOR231W, strain MKK1, active compounds read low
# [61] = locus YOR329C, strain SCD5, active compounds read low
# [62] = locus YPL031C, strain PHO85, active compounds read low
# [63] = locus YPL153C, strain RAD53, active compounds read low
# [64] = locus YPL204W, strain HRR25, active compounds read low
# [65] = locus YPL209C, strain IPL1, active compounds read low
# [66] = locus YPL256C, strain CLN2, active compounds read low
# [67] = locus YPR025C, strain CCL1, active compounds read low
# [68] = locus YPR106W, strain ISR1, active compounds read low
# [69] = locus YPR111W, strain DBF20, active compounds read low
# [70] = strain NNK1, active compounds read low
# [71] = strain TSCII, active compounds read low
smiles,measurement,setting,value
CC(C)(C)c1ccc(C(=O)NNc2c(Cl)cccc2Cl)cc1,normalized growth,[1],0.977
same,normalized growth,[2],0.952
same,normalized growth,[3],0.948
same,normalized growth,[4],0.97
same,normalized growth,[5],0.958
same,normalized growth,[6],0.973
same,normalized growth,[7],0.98
same,normalized growth,[8],0.985
same,normalized growth,[9],0.965
same,normalized growth,[10],0.968
same,normalized growth,[11],0.9
same,normalized growth,[12],0.974
same,normalized growth,[13],0.981
same,normalized growth,[14],0.986
same,normalized growth,[15],0.948
same,normalized growth,[16],0.904
same,normalized growth,[17],0.939
same,normalized growth,[18],0.975
same,normalized growth,[19],0.978
same,normalized growth,[20],0.974
same,normalized growth,[21],0.933
same,normalized growth,[22],0.973
same,normalized growth,[23],0.918
same,normalized growth,[24],0.946
same,normalized growth,[25],0.894
same,normalized growth,[26],0.864
same,normalized growth,[27],0.885
same,normalized growth,[28],0.974
same,normalized growth,[29],0.86
same,normalized growth,[30],0.974
same,normalized growth,[31],0.898
same,normalized growth,[32],0.878
same,normalized growth,[33],0.88
same,normalized growth,[34],0.966
same,normalized growth,[35],0.868
same,normalized growth,[36],0.959
same,normalized growth,[37],0.954
same,normalized growth,[38],0.892
same,normalized growth,[39],0.89
same,normalized growth,[40],0.974
same,normalized growth,[41],1.01
same,normalized growth,[42],0.726 (active)
same,normalized growth,[43],0.89
same,normalized growth,[44],0.893
same,normalized growth,[45],0.862
same,normalized growth,[46],0.971
same,normalized growth,[47],0.888
same,normalized growth,[48],0.971
same,normalized growth,[49],0.978
same,normalized growth,[50],0.889
same,normalized growth,[51],0.981
same,normalized growth,[52],0.887
same,normalized growth,[53],0.974
same,normalized growth,[54],0.969
same,normalized growth,[55],0.902
same,normalized growth,[56],0.967
same,normalized growth,[57],0.85
same,normalized growth,[58],0.874
same,normalized growth,[59],0.985
same,normalized growth,[60],0.832
same,normalized growth,[61],0.981
same,normalized growth,[62],0.935
same,normalized growth,[63],0.92
same,normalized growth,[64],0.947
same,normalized growth,[65],0.968
same,normalized growth,[66],0.834 (active)
same,normalized growth,[67],0.962
same,normalized growth,[68],0.944
same,normalized growth,[69],0.995
same,normalized growth,[70],0.943
same,normalized growth,[71],0.972
Cc1onc(-c2c(Cl)cccc2Cl)c1C(=O)NC(C)(C)CC(C)(C)C,normalized growth,[1],0.998
same,normalized growth,[2],0.99
same,normalized growth,[3],0.991
same,normalized growth,[4],0.989
same,normalized growth,[5],0.997
same,normalized growth,[6],0.997
same,normalized growth,[7],0.976
same,normalized growth,[8],0.994
same,normalized growth,[9],0.983
same,normalized growth,[10],0.992
same,normalized growth,[11],0.945
same,normalized growth,[12],0.991
same,normalized growth,[13],0.995
same,normalized growth,[14],0.999
same,normalized growth,[15],0.977
same,normalized growth,[16],0.919
same,normalized growth,[17],0.97
same,normalized growth,[18],0.995
same,normalized growth,[19],0.998
same,normalized growth,[20],0.992
same,normalized growth,[21],0.972
same,normalized growth,[22],0.995
same,normalized growth,[23],0.956
same,normalized growth,[24],1.04
same,normalized growth,[25],0.969
same,normalized growth,[26],1.12
same,normalized growth,[27],1.05
same,normalized growth,[28],1.08
same,normalized growth,[29],0.955
same,normalized growth,[30],0.99
same,normalized growth,[31],1.07
same,normalized growth,[32],0.945
same,normalized growth,[33],0.953
same,normalized growth,[34],0.992
same,normalized growth,[35],0.951
same,normalized growth,[36],1.09
same,normalized growth,[37],0.982
same,normalized growth,[38],0.961
same,normalized growth,[39],0.953
same,normalized growth,[40],0.996
same,normalized growth,[41],1.04
same,normalized growth,[42],0.962
same,normalized growth,[43],0.965
same,normalized growth,[44],0.927
same,normalized growth,[45],0.932
same,normalized growth,[46],0.998
same,normalized growth,[47],0.966
same,normalized growth,[48],0.998
same,normalized growth,[49],0.988
same,normalized growth,[50],0.971
same,normalized growth,[51],0.995
same,normalized growth,[52],1.03
same,normalized growth,[53],0.991
same,normalized growth,[54],0.989
same,normalized growth,[55],1
same,normalized growth,[56],0.992
same,normalized growth,[57],0.95
same,normalized growth,[58],0.959
same,normalized growth,[59],0.992
same,normalized growth,[60],1.02
same,normalized growth,[61],0.994
same,normalized growth,[62],0.979
same,normalized growth,[63],0.964
same,normalized growth,[64],0.977
same,normalized growth,[65],0.993
same,normalized growth,[66],1.08
same,normalized growth,[67],0.992
same,normalized growth,[68],0.993
same,normalized growth,[69],0.989
same,normalized growth,[70],0.99
same,normalized growth,[71],0.995
Cc1cc(NC(=O)c2c(-c3c(Cl)cccc3Cl)noc2C)c([N+](=O)[O-])cc1C,normalized growth,"locus YAL013W, strain DEP1, active compounds read low",1.01
same,normalized growth,"locus YBR229C, strain ROT2, active compounds read low",1.01
same,normalized growth,[8],1.08
same,normalized growth,"locus YDR150W, strain NUM1, active compounds read low",1.03
same,normalized growth,"locus YEL061C, strain CIN8, active compounds read low",1
same,normalized growth,"locus YGR078C, strain PAC10, active compounds read low",1.04
same,normalized growth,"locus YGR229C, strain SMI1, active compounds read low",0.975
same,normalized growth,[26],1.02
same,normalized growth,"locus YHR087W, strain rtc3, active compounds read low",0.969
same,normalized growth,"locus YJR043C, strain POL32, active compounds read low",1.02
same,normalized growth,"locus YJR075W, strain HOC1, active compounds read low",1
same,normalized growth,"locus YLR039C, strain RIC1, active compounds read low",1.04
same,normalized growth,"locus YLR058C, strain SHM2 (second series), active compounds read low",0.983
same,normalized growth,"locus YLR085C, strain ARP6, active compounds read low",0.999
same,normalized growth,"locus YLR262C, strain YPT6, active compounds read low",0.967
same,normalized growth,"locus YML094W, strain GIM5, active compounds read low",0.992
same,normalized growth,"locus YMR219W, strain ESC1, active compounds read low",0.992
same,normalized growth,"locus YMR263W, strain SAP30, active compounds read low",1.04
same,normalized growth,"locus YNL153C, strain GIM3, active compounds read low",1.04
same,normalized growth,"locus YNL298W, strain CLA4 (second series), active compounds read low",1.04
same,normalized growth,"locus YNL322C, strain KRE1, active compounds read low",0.981
same,normalized growth,"locus YNR030W, strain Alg12, active compounds read low",0.975
same,normalized growth,"locus YOL006C, strain TOP1, active compounds read low",0.987
same,normalized growth,"locus YPL055C, strain LGE1, active compounds read low",0.996
same,normalized growth,"locus YPL241C, strain CIN2, active compounds read low",1.01
same,normalized growth,"locus YPR135W, strain CTF4, active compounds read low",0.995
